FBA Mtb inh: inhibitors of M. tuberculosis fructose-bisphosphate aldolase; actives 2.3% (n = 360,000); inhibition, % at 1 µM; purified M. tuberculosis FBA, fluorescence read-out; P9WQA3; in the data active = inhibition above about 27%;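 note: 0% = vehicle and 100% = reference inhibitor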
GDH-TPI inh: inhibits GDH-TPI coupling enzymes, artifact for Mtb FBA screen | GDH-TPI coupled enzyme counterscreen, NADH absorbance | inhibition, % at 4.8 µM | actives 1.2% (n = 360,000) | AID 588335; in the data active = inhibition above about 30%;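 note: 0% = DMSO wells and 100% = wells lacking the enzyme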
Bead autofluor: counter-screen for toxin protease inhibitors: compound fluorescence; compound autofluorescence counterscreen, microsphere flow cytometry; hits give high values; fluorescence intensity (concentration not given with the values); actives 3.1% (n = 360,000); in the data active = fluorescence intensity above about 16000; inconclusive = no clear call, values can overlap the other calls
Anthrax LF prot: blocks Bacillus anthracis lethal factor protease; P15917; multiplex microsphere protease cleavage assay, LF; inhibition, % at 10 µM; actives 0.12% (n = 360,000); AID 588501; note: plate controls were buffer without enzyme for full effect and enzyme alone for no effect
Target sequence (P15917 whole entry, looked up): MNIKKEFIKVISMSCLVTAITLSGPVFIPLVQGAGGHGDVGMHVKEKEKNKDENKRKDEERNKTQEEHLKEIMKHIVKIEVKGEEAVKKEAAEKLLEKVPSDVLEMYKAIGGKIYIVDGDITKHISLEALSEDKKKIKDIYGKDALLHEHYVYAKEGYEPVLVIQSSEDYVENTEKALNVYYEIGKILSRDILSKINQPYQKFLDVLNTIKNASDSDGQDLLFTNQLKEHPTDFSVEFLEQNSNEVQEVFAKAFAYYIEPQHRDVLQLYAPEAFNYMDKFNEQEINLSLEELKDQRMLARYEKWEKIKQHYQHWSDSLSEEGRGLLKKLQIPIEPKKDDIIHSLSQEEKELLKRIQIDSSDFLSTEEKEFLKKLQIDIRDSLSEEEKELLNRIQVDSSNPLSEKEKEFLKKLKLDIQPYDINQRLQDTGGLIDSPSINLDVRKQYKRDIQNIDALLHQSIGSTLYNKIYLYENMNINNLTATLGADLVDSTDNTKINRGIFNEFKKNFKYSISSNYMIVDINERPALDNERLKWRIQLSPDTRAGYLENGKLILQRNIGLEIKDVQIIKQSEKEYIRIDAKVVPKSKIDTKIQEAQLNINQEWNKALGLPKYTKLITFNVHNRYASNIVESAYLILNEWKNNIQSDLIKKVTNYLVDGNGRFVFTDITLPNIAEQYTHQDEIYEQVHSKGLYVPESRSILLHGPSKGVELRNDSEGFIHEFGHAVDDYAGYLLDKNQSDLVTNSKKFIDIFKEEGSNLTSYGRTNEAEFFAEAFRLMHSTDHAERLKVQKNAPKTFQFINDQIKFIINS
BoNT-A LC inh2: BoNT A light chain protease inhibition | multiplex microsphere protease substrate cleavage, flow cytometry | inhibition, % at 10 µM | actives 0.17% (n = 360,000) | AID 588499; note: plate controls were buffer without enzyme for full effect and enzyme alone for no effect
BoNT F protease: blocks Botulinum neurotoxin F light chain protease | Multiplex microsphere protease cleavage assay, flow cytometry | inhibition, % at 10 µM | actives 0.22% (n = 360,000); in the data active = inhibition above about 35%, passing the limit was not always enough; inconclusive = no clear call, values can overlap the other calls; note: plate controls were buffer without enzyme for full effect and enzyme alone for no effect
Starred values were filed as active, the others as inactive; ? = inconclusive; . = not tested or not shown. Compounds with a hit are over-represented: about 6.6% of the library has one in this group of screens. Cut-off read from the data, not from the text of the source, unless noted: active = inhibition above about 30%; inconclusive = no clear call, values can overlap the other calls; inactive = below that.

SMILES	FBA Mtb inh	GDH-TPI inh	Bead autofluor	Anthrax LF prot	BoNT-A LC inh2	BoNT F protease
O=C(COC(=O)c1ccccc1Br)NCC1CCCCC1	-3	0	3407	-5	0	2
Cc1ccccc1-n1c(C)nnc1SCC(=O)N(C)C1CCS(=O)(=O)C1 (stereo unspecified)	-2	0	4085	-3	0	-4
CC(=O)C1C(c2ccncc2)NC(=O)NC1(O)C(F)(F)F (stereo unspecified)	2	6	22926*	-1	1	0
O=C(O)CN(c1ccccc1F)S(=O)(=O)c1ccccc1	-2	5	21296*	0	?	-6
CC(CCCC(C)(C)O)NC(=O)c1ccc(OC2CCN(C(=O)C3CC3)CC2)cc1 (stereo unspecified)	-4	-6	4153	0	0	-2
N#Cc1ccc(-c2ccc(OCC(=O)NCCCN3CCCC3=O)cc2)cc1	20	-8	4039	-1	-1	-6
Cc1ccc2nc(N3CCN(S(=O)(=O)c4ccc(C)c(Cl)c4)CC3)c(C#N)cc2c1	0	4	21608*	13	?	12
O=c1sc2ccccc2n1CCOc1ccccc1	0	-11	23573*	-3	-2	-4
C=CCNC(=O)c1cccc(Br)c1	-2	-4	23849*	-1	-3	-4
COc1ccc2[nH]c(C(=O)NCc3ccccc3)c(C)c2c1	40*	3	3404	5	3	5
COC(=O)COc1ccc(Oc2cc(C)nc(SC)n2)nn1	-3	-8	21755*	1	?	-6
O=C(NCc1ccc(F)cc1)c1cc2c(s1)CCCC2	-4	4	3902	8	0	-14
C/C(CC(=O)Nc1ccccn1)=N\NC(=O)c1ccc2ccccc2c1	2	6	2568	-2	0	-1
CCCS(=O)(=O)NC(=O)C1(C)CCN(C(=O)C2(c3ccc(Cl)cc3)CCCC2)C1 (stereo unspecified)	-4	11	3760	-7	0	-3
Nc1ccc(C(=O)N/N=C\C=C\c2cccc([N+](=O)[O-])c2)cc1	-5	43*	2850	-3	-1	1
O=C(Nc1ncn[nH]1)c1cccc(S(=O)(=O)N2CCOCC2)c1	-3	0	4671	-4	1	2
O=C(CN1C(=O)S/C(=C\c2ccccc2Cl)C1=O)NCCCn1ccnc1	3	35*	4594	1	0	6
COC(=O)CN1C(=O)C2(OCCCO2)c2cc(Br)ccc21	8	1	23376*	0	0	4
COc1ccc(CCNC(=O)c2cc(-c3cc(C)c(C)cc3O)n[nH]2)cc1OC	0	-1	22479*	-2	0	0
CCc1noc(C)c1C(=O)NCCc1ccc(OC)c(OC)c1	0	-8	24111*	-2	?	1
CCN1/C(=C/C(=O)c2ccco2)Sc2ccccc21	3	11	3240	0	1	-1
Cc1c(OC(C)C(=O)NCCN2CCOCC2)ccc2c3c(c(=O)oc12)CCC3 (stereo unspecified)	25	-1	5343	-2	0	1
Cc1cccc(C(=O)N/N=C/c2ccccn2)c1	0	-1	2625	2	0	-8
CCC1(c2ccccc2)NC(=O)N(CC(=O)Nc2ccc(OC)nc2)C1=O (stereo unspecified)	1	0	5884	-1	2	-8
COC(=O)c1c(NC(=O)Cc2cccs2)sc(C)c1C	0	-3	21860*	-5	-6	-11
SMILES	FBA Mtb inh	GDH-TPI inh	Bead autofluor	Anthrax LF prot	BoNT-A LC inh2	BoNT F protease
Cc1nc(N2CCN(S(=O)(=O)c3cccs3)CC2)c2c(-c3ccccc3)c(C)sc2n1	0	7	3688	-11	0	-20
CCOc1ccccc1OCCCC(=O)N(CC)CC(=O)Nc1c(F)cccc1F	2	1	?	-2	-7	-19
CCCc1cc(=O)[nH]c(SCC(=O)N2c3ccccc3CC2C)n1 (stereo unspecified)	-2	-2	8651	-5	1	6
C/C(=N\NC(=O)c1ccc([N+](=O)[O-])cc1)c1cc2ccccc2oc1=O	-1	32*	7371	0	0	8
CCSc1nnc(-c2cc(Br)ccc2N)c(=O)[nH]1	1	-1	2107	1	1	-3
O=C(CN1C(=O)NC2(CCc3ccccc32)C1=O)NCC(=O)Nc1ccc(F)cc1 (stereo unspecified)	0	-7	3695	-4	0	-8
CCOC(=O)N1CCN(C(=O)COC(=O)Cc2ccc(Cl)cc2)CC1	-1	-4	5618	2	0	2
O=C(Nc1ccc2c(c1)OCCO2)c1cc(-c2ccccc2)nc2ccccc12	-2	10	24974*	-5	?	-15
CN1C=CC2=C(C#N)C(N)C(C#N)(C#N)[C@H](c3ccccc3)[C@H]2C1 (stereo partly specified)	14	8	16327*	0	0	0
CCCCN(C(=O)C1CC(=O)N(c2ccc(CC)cc2)C1)c1c(N)n(CCC)c(=O)[nH]c1=O (stereo unspecified)	1	1	6508	2	-2	0
CC1(C(=O)O)CCC(C(=O)NC2CCCCCC2)C1(C)C (stereo unspecified)	4	4	21823*	1	5	3
CC1(C)CC(=O)C(C=NCC(O)c2ccccc2)=C(O)C1 (stereo unspecified)	0	-6	20941*	-1	-3	-4
CCCCC1=CC2=C(c3ccco3)C(=O)C(C)(OC(=O)c3ccc(OC)cc3)C(=O)C2=CN1CC(C)C (stereo unspecified)	0	11	3701	-2	1	-7
O=c1c(O[C@@H]2O[C@H](CO)[C@@H](O)[C@H](O)[C@H]2O)c(-c2ccc(O)cc2)oc2cc(O)cc(O)c12	4	37*	2806	-3	0	-3
Cc1ncoc1C(=O)Nc1ccccc1-c1ccccc1	-4	6	23728*	1	0	0
COc1ccc(CCNC(=O)CCc2ccsc2)cc1OC	0	0	3953	-12	-2	2
COc1ccc(S(=O)(=O)NCc2ccc(C(=O)O)cc2)cc1	0	-5	20146*	0	0	1
CCNc1nnc(-c2ccncc2)s1	136*	21	4238	-3	-2	-47
Cc1ccc(S(=O)(=O)N(CC(=O)N/N=C/c2ccccc2C(=O)O)c2cc(Cl)cc(Cl)c2)cc1	0	0	4529	5	1	4
COc1ccc(CN/C=C2\CCCCC2=O)cc1	-4	6	22197*	1	?	-4
COc1cccc(C#Cc2c(C=O)n(C)c3ccccc23)c1	21	12	3517	37*	36*	13
C=CCOc1ccc2nc(NC(=O)OC)[nH]c2c1	0	-8	23127*	0	0	-4
COc1ccccc1/C=C\C(=O)NCC(=O)N/N=C/c1ccc(O)cc1O	-2	36*	4162	0	0	-3
COc1ccccc1-c1nnc(Sc2nc([N+](=O)[O-])nn2C)o1	2	10	16481*	-3	0	0
CCC(=O)/C=C1/Sc2ccccc2N1CC	0	39*	4656	0	2	2
Cc1ccn2cc(CCNC(=O)Cc3cccs3)nc2c1	22	1	5219	-8	0	1
Cc1cccc(CNC(=O)C2CCC(=O)N(CCc3cccc(F)c3)C2)n1 (stereo unspecified)	-2	6	5372	3	2	8
CCc1ccc(C(=O)COC(=O)c2ccc(-c3nnc(-c4ccccc4)o3)cc2)cc1	2	4	24076*	-1	-2	-4
O=C(Nc1cccc(C(F)(F)F)c1)c1n[nH]c(Cn2cncn2)n1	1	17	?	?	?	-38
